About 83,000 compounds went through this panel and 20% of them were active in at least one assay; those are over-represented in the sample as a whole.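 Cell lines were cultured in 96-well plates, exposed to a single compound concentration, and assessed for percent growth 48 hours later.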 Unmarked numbers belong to inactive results. Activity calls are given as the source filed them. The calls were made as follows: active = growth percent below 10; inactive = the rest.
Columns and labels:
Assay in all cases: NCI-60 one-dose screen, 48 h (100 = growth as untreated, 0 = no growth, -100 = all killed)
Conditions in all cases: 10 µM unless noted
[1] = test system: BT-549 breast
[2] = test system: MDA-MB-435 melanoma
[3] = test system: SW-620 colon
[4] = test system: MCF7 breast
[5] = test system: HCT-116 colon
[6] = test system: HCC-2998 colon
[7] = test system: KM12 colon

| Compound | growth [1] | growth [2] | growth [3] | growth [4] | growth [5] | growth [6] | growth [7] |
| --- | --- | --- | --- | --- | --- | --- | --- |
| COc1cccc(N2CCN(c3ncnc4c3[nH]c3ccc(F)cc34)C[C@@H]2C)c1 | -97% (active) | -75.4% (active) | -3.32% (active) | 0.969% (active) | -35.9% (active) | 16.7% | -71% (active) |
| O=C(CCN1C(=O)/C(=C/c2ccccc2F)SC1=S)N1CCOCC1 | 108% | 80.8% | 58.8% | 30.1% | 81.9% | 115% | 80.8% |
| C#Cc1nc(C2=C(C)C(OC(C)=O)/C(=N/OC(C)=O)C2)cs1 (configuration not stated) | -74.3% (active) | 88.9% | 8.98% (active) | 25.9% | 19.9% | 105% | -19.7% (active) |
| COc1ccc(/C=C2\SC(=Nc3cc(C)on3)NC2=O)cc1 | 88.1% | 104% | 99% | 89.2% | 96.1% | 108% | 108% |
| COC(=O)c1ccc(NC(=S)N2CCc3ccc([N+](=O)[O-])cc3C2)cc1O | 101% | 111% | 110% | 92.7% | 117% | 110% | 103% |
| C#Cc1nc(C2=C(C)C(OC(=O)CCC(=O)O)CC2)cs1 (configuration not stated) | 102% | 106% | 113% | 87.6% | 114% | 109% | 79.2% |
| COc1cc(/C=C/C(=O)c2ccccc2)ccc1Oc1nc(NCCO)nc(N2CCOCC2)n1 | 92.4% | 93.1% | 60.9% | 46.9% | 69.5% | 113% | 102% |
| COc1ccc2[nH]cc(-c3cc(N)n4nc(-c5c[nH]c6ccc(OC)cc56)cc4n3)c2c1 | 105% | -81.4% (active) | -16% (active) | 2.38% (active) | -88.2% (active) | -4.06% (active) | -37.8% (active) |
| COc1ccc(/C=N/NC(=O)c2[nH]c3ccc(Br)cc3c2-c2ccccc2)o1 | -15.5% (active) | -16.9% (active) | 21.6% | 9.83% (active) | -18.8% (active) | 21.3% | 6.83% (active) |
| c1ccc(CNc2ncnc3ccc(-c4cnc5[nH]ncc5c4)cc23)cc1 | 62.2% | 86.9% | 72.9% | 30.3% | 80.1% | 83.6% | 84.9% |
| Nc1cc(-c2c[nH]c3ccc(F)cc23)nc2cc(-c3c[nH]c4ccc(F)cc34)nn12 | 103% | 64.2% | 4.64% (active) | 37% | 31.9% | 72.5% | 40.6% |
| CC(C)(C)Nc1nc2c(OCCc3ccccc3)cccn2c1-c1ccccc1Cl | 24% | 7.76% (active) | 11.5% | -10.6% (active) | 2.39% (active) | -0.61% (active) | 4.49% (active) |
| N#Cc1ccc(C(=O)CSc2nc(Nc3ccc(S(N)(=O)=O)cc3)c3ccccc3n2)cc1 | 111% | 108% | 103% | 98.6% | 100% | 119% | 107% |
| Cc1cccc2sc(/N=C(\N)C(Br)Br)nc12 | 30.2% | 12.3% | -40.2% (active) | -13.3% (active) | -29.1% (active) | 4.99% (active) | 9.77% (active) |
| CCCSc1nc(Nc2ccc(/C(C)=N\NC(N)=S)cc2)c(C#N)c(-c2ccc(OC)cc2)n1 | 82% | 70.7% | 103% | 69.1% | 45.3% | 110% | 84.7% |
| O=C(N/N=C/c1ccc([N+](=O)[O-])s1)c1[nH]c2ccc(Br)cc2c1-c1ccccc1 | -19% (active) | -35.3% (active) | 3.34% (active) | 7.64% (active) | -7.92% (active) | 0.797% (active) | 12.8% |

| Compound | growth [1] | growth [2] | growth [3] | growth [4] | growth [5] | growth [6] | growth [7] |
| --- | --- | --- | --- | --- | --- | --- | --- |
| C#C[C@]1(O)CC[C@H]2[C@@H]3CC=C4c5sc(-c6ccc(F)cn6)nc5CC[C@]4(C)[C@H]3CC[C@@]21C | 7.85% (active) | 18.1% | 16.1% | 12.1% | 18.1% | 65.1% | 13.9% |
| N#Cc1nc(-c2ccccc2)oc1S(=O)(=O)N1CCCCC1 | 85.7% | 68% | -12.8% (active) | 29.2% | 21.2% | 105% | 101% |
| CC(=O)Oc1ccccc1C(=O)Nc1ccc(C(=O)/C=C/c2cccs2)cc1 | 99.2% | 97.8% | 107% | 93% | 108% | 109% | 102% |
| Nc1nc(N)c2c(n1)NC(c1ccc(C(F)(F)F)cc1)CC(c1ccc(Nc3nc(NCCO)nc(Nc4ccc(Cl)cc4)n3)cc1)=N2 (configuration not stated) | -28.7% (active) | -61.5% (active) | -66.6% (active) | -52.5% (active) | -85.3% (active) | -86.6% (active) | -65.3% (active) |
| COc1ccc(NC(=O)c2sc3nc(-c4cnccn4)cc(-c4cccs4)c3c2N)cc1 | 42.4% | 71.5% | 65.2% | 57.4% | 61.9% | 67.5% | 61% |
| Clc1ccc2c(NCCCN3CCOCC3)c3oc4ccc(Cl)cc4c3nc2c1 | 81.3% | 69.6% | 27.5% | 22.2% | 23.4% | 10% | 48.4% |
| Cc1nc2cnc(N)c(C#Cc3cncc(C(=O)Nc4ccc(Cl)c(C(F)(F)F)c4)c3)c2nc1C | 86.7% | 41% | -18.9% (active) | -67.5% (active) | 15.4% | 60.4% | 3.01% (active) |
| C=C1CC[C@H]2[C@@](C)(CCC3OC(c4ccc(OCc5cn(C6CC(OC(C)=O)C(OC(C)=O)C(COC(C)=O)O6)nn5)cc4)OC[C@]32C)[C@@H]1/C=C/C1=CCOC1=O (some centres not stated) | 61.2% | 85.4% | 96.1% | 44.4% | 48.3% | 100% | 86.3% |
| COc1cc2nc(-c3ccc(C(F)(F)F)cc3)cc(OCCCNCC3CCCO3)c2cc1OC (configuration not stated) | 66.3% | 5.88% (active) | 16.3% | 13% | 22.6% | 54.4% | 27.3% |
| CCCC(=O)NC(c1cccc(N(C)C)c1)c1cc(C)c2cccnc2c1O (configuration not stated) | 78.4% | 77.6% | 50% | 35.3% | 22.7% | 57.9% | 54.9% |
| Nc1c(C(=O)Nc2ccc(C(F)(F)F)cc2)sc2nc(-c3cnccn3)cc(-c3cccs3)c12 | 22.5% | 95.4% | 103% | 75.8% | -62.1% (active) | 108% | 95.6% |
| CC(C)(O)c1cncc(-c2ccc3ncnc(N4CCc5cc(F)c(Cl)cc54)c3c2)c1 | -7.34% (active) | 17.1% | 40.1% | 10.8% | 30.1% | 34.2% | 35.1% |
| O=C(NNc1nc2cc(F)ccc2n2c(CN3CC4(COC4)C3)ccc12)c1cnccn1 | 36.4% | 35.2% | 27.1% | 13.6% | 22% | 57.3% | 23% |
| COc1cc(-c2nc3ccc(-c4nnc(SCC(=O)Nc5ccc(C(=O)/C=C/c6ccc(Cl)cc6)cc5)o4)cc3[nH]2)cc(OC)c1OC | 84.4% | 99% | 100% | 59.1% | 81.5% | 120% | 90.9% |
| COC(=O)C1CCCN(S(=O)(=O)/N=C2\NC(=O)NC2=C(Cl)Cl)C1 (configuration not stated) | 118% | 111% | 85.8% | 20.4% | 97.8% | 111% | 4.95% (active) |
